From PubChem BioAssay (EPA / NIEHS)
Inconclusive results are not listed. More than one record can exist for a structure, and the calls need not agree. Calls of active or inactive are those of the source. Rule for the calls: active = hit-call score of the fitted dose curve at least 0.9, where 1 is the maximum; inconclusive = response in the unintended direction; inactive = score below 0.9.

Assay: Tanguay_ZF_120hpf_BRAI_legacy: (Legacy) Oregon State University Tanguay Lab 120 Hour Post-fertilization zebrafish Assay for Brain Malformation (AID 2283641)
Procedure: Tanguay_ZF_120hpf_legacy is a whole embryo, multiplexed endpoint assay using zebrafish larvae exposed for 120 hours post fertilization on a 96-well plate.Tanguay_ZF_120hpf_BRAI_legacy is one of one assay component(s) measured or calculated from the Tanguay_ZF_120hpf_legacy assay. It is designed to make measurements of zebrafish development as detected with brightfield microscopy of developing zebrafish embryos.Data from the assay component Tanguay_ZF_120hpf_BRAI_legacy was analyzed into 1 assay endpoints. This assay endpoint, Tanguay_ZF_120hpf_BRAI_legacy, was analyzed in the positive analysis fitting direction relative to DMSO as the negative control and baseline of activity. Using a type of morphology reporter, gain-of-signal activity can be used to understand changes in developmentals as they relate to the whole embryo. To generalize the intended target to other relatable targets, this assay endpoint is annotated to the zebrafish development intended target family, where the subfamily is brain morphogenesis.
Zebrafish husbandry: Tropical 5D wild-type adult zebrafish were housed in at an approximate density of 1000 per 100 gallon tank at the Sinnhuber Aquatic Research Laboratory, Oregon State University, Corvallis, OR. Each tank was kept at standard laboratory conditions of 28C on a 14-h light/10-h dark photoperiod in fish water consisting of reverse osmosis water supplemented with a commercially available salt (Instant Ocean). Spawning funnels were placed into the tanks the night prior, and embryos were collected and staged. […] Ten microliters of each row of dilution plate 2 was added to 2 exposure plates. The final DMSO concentration used was 0.64% (vol/vol). Thirty-two embryos were also exposed to 5uM trimethyltin chloride (positive control). Plates were sealed to prevent evaporation and foil covered to reduce light exposure and kept in a 28C incubator. Embryos were statically exposed until 120 hpf. At 24 hpf, embryos were assessed for photomotor response using a custom photomotor response analysis tool (PRAT) and for developmental toxicity endpoints (MO24: mortality at 24 hpf, DP: developmental progression, SM: spontaneous movement, and NC: notochord distortion). At 120 hpf, locomotor activity was measured using Viewpoint Zebralab and assessed for 18 endpoints. Zebrafish acquisition and analysis program (ZAAP), a custom program designed to inventory, acquire, and manage zebrafish data, was used to collect developmental endpoints as either present or absent (i.e., binary responses were recorded). If mortality occurred for an embryo (at either 24 or 120 hpf), the non-mortality endpoints were not measured.

SMILES | outcome | AC50
CCCCCCCCc1ccc(O)cc1 | inactive | 
Cn1sc(Cl)cc1=O | inactive | 
O=[N+]([O-])c1ccc(O)c([N+](=O)[O-])c1 | inactive | 
C[C@]12CCC(=O)C[C@@H]1CC[C@@H]1[C@@H]2CC[C@]2(C)[C@@H](O)CC[C@@H]12 | inactive | 
Oc1cccc2cccnc12 | inactive | 
O=C(Nc1ccc2[nH]ccc2c1)c1cc2cc(F)ccc2n1Cc1cccc(F)c1 | inactive | 
ClCC(Cl)CCl | inactive | 
CC(=O)[O][Hg][c]1ccccc1 | inactive | 
Cc1ccccc1N | inactive | 
CC(C)(c1ccccc1)c1ccc(O)c(C(C)(C)c2ccccc2)c1 | inactive | 
C[C@@H]1C[C@@H]([C@H](O)CC2CC(=O)NC(=O)C2)C(=O)[C@@H](C)C1 | inactive | 
O=C(O)C(Cl)(Cl)Cl | inactive | 
O=C(O)C(F)(F)C(F)(F)C(F)(F)C(F)(F)C(F)(F)C(F)(F)F | inactive | 
C=CC(=O)OCCCCCC(C)C | inactive | 
CC12CC1(C)C(=O)N(c1cc(Cl)cc(Cl)c1)C2=O (stereo not given) | inactive | 
COc1cc(-c2ccc(N)c(OC)c2)ccc1N | inactive | 77.2 µM (active)
CN(C)N=O | inactive | 
O=C1C2(Cl)C3(Cl)C4(Cl)C(Cl)(Cl)C5(Cl)C3(Cl)C1(Cl)C5(Cl)C24Cl (stereo not given) | inactive | 
NC(=O)O | inactive | 
CCOP(=S)(OCC)Oc1nc(Cl)c(Cl)cc1Cl | inactive | 
C=C(C)C(=O)[O][Sn]([CH2]CCC)([CH2]CCC)[CH2]CCC | inactive | 
CCC(=O)C(CC(C)N(C)C)(c1ccccc1)c1ccccc1 (stereo not given) | inactive | 
O=c1[nH]c(=O)[nH]c(=O)[nH]1 | inactive | 
ClC1(Cl)C2(Cl)C3(Cl)C4(Cl)C(Cl)(Cl)C5(Cl)C3(Cl)C1(Cl)C5(Cl)C24Cl (stereo not given) | inactive | 
O=C(O)C(F)(F)C(F)(F)C(F)(F)C(F)(F)C(F)(F)C(F)(F)C(F)(F)C(F)(F)C(F)(F)C(F)(F)F | inactive | 
CCOP(=S)(OCC)SCSP(=S)(OCC)OCC | inactive | 
CCC(C)(C)c1ccc(O)c(C(C)(C)CC)c1 | inactive | 
CCN1CCC2(CC1)COc1cc3c(cc12)N(C(=O)c1ccc(-c2ccc(-c4nnc(C)o4)cc2C)cc1)CC3 | inactive | 
CC(C)(C)c1cc(O)ccc1O | inactive | 
